Screens: PubChem, National Center for Advancing Translational Sciences (NCATS)
Shown are actives, neighbours in structure and some others; about 11% of the full set was active somewhere.
Sm TGR inh = qHTS Assay for the Inhibitors of Schistosoma Mansoni Peroxiredoxins; 360,000 compounds, 3% hits; purified TGR, DTNB reduction, TNB absorbance 405 nm; Potency, µM (series often up to 114 µM), usual class: inhibitors; note: nearly all actives have a fitted effect of over 60% in size
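First, TGR (20 nM dispensed) and NADPH were mixed with compound. Second, a 15 min room-temperature incubation followed. Third, further NADPH and then DTNB were added to start the reaction. Finally, TNB absorbance was monitored kinetically.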
AMA1-RON2 inh = qHTS for Inhibitors of AMA1-RON; Towards Development of Antimalarial Drug Lead: Primary Screen | 360,000 compounds, 0.2% hits | Potency, µM (series often up to 58.2 µM), actives largely listed as inhibitors | AlphaScreen AMA1-biotinylated RON2 peptide binding; note: nearly all actives have a fitted effect of over 45% in size
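AMA1 (3D7) with his tag at 25 nM final met compounds first, then biotinylated RON2 peptide at 25 nM; detection used donor plus acceptor beads, 10 µg/mL apiece, read by AlphaScreen after 30 min at room temperature.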
Pf growth 96h = Primary qHTS for delayed death inhibitors of the malarial parasite plastid, 96 hour incubation; P. falciparum luciferase reporter growth, 96 h; Potency, µM (titrated, usually from 28.7 µM), most hits filed as inhibitors; 320,000 compounds, 6.9% hits; AID 504834, 2011
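Readout is luminescence from an integrated firefly luciferase in P. falciparum. Red cells, 2% hematocrit and 0.05% parasitemia final, were cultured with compound through two parasite generations (96 hours) at 37 C, 5% CO2.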
Pf growth 48h = Primary qHTS for delayed death inhibitors of the malarial parasite plastid, 48 hour incubation | P. falciparum luciferase growth in erythrocytes, 48 h | Potency, µM (series often up to 28.7 µM), usual class: inhibitors | 310,000 compounds, 5.9% hits | AID 504832, 2011
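Luciferase-expressing parasites in RBCs, 2% Hct / 0.1% parasitemia final; RPMI 1640 + 0.5% Albumax; 37 C, 5% CO2, one generation; luminescence read-out, lower signal = inhibition.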
NS1 inh = qHTS Assay for Inhibitors of Influenza NS1 Protein Function | 270,000 compounds, 0.4% hits | Potency, µM (doses to about 46.1 µM); calls by dose curve; note: actives are rising curves; nearly all actives have a fitted effect of over 50% in size
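In this qHTS, NS1 from influenza A is expressed in budding yeast, where it slows growth. Cells are switched from glucose to 2% galactose medium (pH 6.0, -URA), treated with compound, and growth recovery is read at OD600.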
Each line names hits and unclear results; the compound was inactive in the other large screens. Unless noted, calls come from the whole dose curve; as a rule, active = well fitted curve in the direction sought with a large enough effect; inconclusive = small, poorly fitted or top-dose-only effect, or another doubt; inactive = no such curve, though single readings can be large; an effect the other way counts as inactive or inconclusive.

COc1ccc(CCN2CCCn3c2nc2c3c(=O)n(Cc3ccccc3F)c(=O)n2C)cc1OC	Sm TGR inh inconclusive, Pf growth 96h 2.9µM, Pf growth 48h 2.3µM
Fc1ccccc1CCNc1c2c(nc3ncnn13)CCCC2	none
CCC(=O)N1c2ccccc2CC1C(=O)NCc1ccccc1C (stereo not given)	none (no result: AMA1-RON2 inh, Pf growth 96h, Pf growth 48h, NS1 inh)
COc1ccc(C(CC(=O)NCc2ccccc2)N2Cc3ccccc3C2=O)cc1 (stereo not given)	none (no result: AMA1-RON2 inh, Pf growth 96h, Pf growth 48h, NS1 inh)
Oc1sc(C=Nc2ccccc2)c2ccccc12	Pf growth 96h inconclusive
CCOc1ccc(S(=O)(=O)N2CCCC(C(=O)NCc3ccccc3)C2)cc1 (stereo not given)	none
CCN(CC)CCCN1C(=O)C(O)=C(C(=O)c2ccco2)C1c1ccc(C)o1 (stereo not given)	none (no result: Sm TGR inh, Pf growth 96h, Pf growth 48h)
Cc1nc(NC(=O)c2ccco2)sc1-c1csc(Nc2ccc(Cl)cc2)n1	Pf growth 96h 9.28µM, Pf growth 48h 9.28µM, NS1 inh inconclusive
COc1ccc(Cc2nnc(SCC(=O)c3c(N)n(C4CC4)c(=O)[nH]c3=O)o2)cc1	Pf growth 96h inconclusive, Pf growth 48h inconclusive (no result: NS1 inh)
Cc1cccc(C(=O)OCC(=O)c2cccc(Br)c2)c1O	none
Cc1ccc(Cl)cc1Nc1nc(-c2sc(NC(=O)c3ccco3)nc2C)cs1	Pf growth 96h 9.28µM, Pf growth 48h inconclusive
CCCNCC1C(Oc2ccc(Cl)cc2Cl)C(=O)N1c1cccc(C)c1C (stereo not given)	Pf growth 48h inconclusive (no result: NS1 inh)
Cc1ccc2c(COn3nnc4ccc(S(=O)(=O)N(C)C)cc43)cc(=O)oc2c1C	Pf growth 96h 10µM (no result: AMA1-RON2 inh)
CCOC(=O)c1cnc(-c2ccccc2)nc1-c1ccccc1	Pf growth 48h inconclusive (no result: NS1 inh)
Cc1[nH]c2ccccc2c1C(=O)CN1CCCCC1C (stereo not given)	Pf growth 96h 14.7µM
O=C1N(c2ccccc2)CCN1c1ccccc1	Pf growth 96h 10.4µM
CCCCN1C(=O)C2ON(c3ccccc3C)C(c3ccco3)C2C1=O (stereo not given)	Pf growth 48h 13µM
Cc1ccccc1NC(=S)N(CCN1CCOCC1)Cc1ccccc1F	none (no result: NS1 inh)
O=C1CC(SC2=NCCS2)C(=O)N1c1ccc(Br)cc1 (stereo not given)	Sm TGR inh 56µM
Cc1ccc(Oc2ccc(S(=O)(=O)N3CCOCC3)cc2C(N)=O)cc1C	Pf growth 48h inconclusive
CCC(C)Nc1nc(N)c([N+](=O)[O-])c(Nc2cc(OC)ccc2OC)n1 (stereo not given)	AMA1-RON2 inh inconclusive, Pf growth 96h inconclusive, Pf growth 48h inconclusive
CCn1cc(C(=O)O)c(=O)c2cnc(N3CCN(C(=S)Nc4ccccc4Cl)CC3)nc21	Pf growth 96h 0.83µM, Pf growth 48h 0.37µM
O=C(CCNS(=O)(=O)c1ccc(OC(F)(F)F)cc1)NCCc1c[nH]c2ccccc12	Pf growth 96h 10µM, Pf growth 48h inconclusive (no result: NS1 inh)
CCC(=O)N(C)C[C@@H]1Oc2ncc(Br)cc2C(=O)N([C@H](C)CO)C[C@H]1C	none (no result: Sm TGR inh, Pf growth 96h, Pf growth 48h, NS1 inh)
COc1ccc(C2CC(c3ccc(F)cc3)n3nc(NC(=O)c4ccco4)nc3N2)cc1 (stereo not given)	none
CCN1CCN(C(=O)c2cnn(-c3ccc(F)cc3)c2-n2cccc2)CC1	none (no result: AMA1-RON2 inh, Pf growth 96h, Pf growth 48h, NS1 inh)
O=c1c(Cl)c(NCC2CCCO2)cnn1C12CC3CC(CC(C3)C1)C2 (stereo not given)	Sm TGR inh inconclusive, Pf growth 48h inconclusive (no result: NS1 inh)
CCCCCCCNC(=O)C1(CC2CC(c3ccc(Cl)cc3)=NO2)CCNCC1 (stereo not given)	Sm TGR inh 40µM, Pf growth 96h 6.6µM
Cc1ccc(S(=O)(=O)Nc2cc(C)c(O)c(S(=O)(=O)c3ccc(C)cc3)c2)cc1	Sm TGR inh 45µM, Pf growth 96h inconclusive, Pf growth 48h inconclusive, NS1 inh inconclusive
COc1cccc(OC)c1C(=O)NC(=S)Nc1cc(-c2nc3ccccc3[nH]2)ccc1Cl	Pf growth 96h inconclusive, Pf growth 48h 4.1µM
COc1ccccc1Cn1c(SCC(=O)C(C)(C)C)nc2cc(C(=O)N3CCC4(CC3)OCCO4)ccc2c1=O	Pf growth 96h inconclusive, Pf growth 48h 5.9µM (no result: AMA1-RON2 inh, NS1 inh)
CCN(CC)C1=N/C(=C\c2ccc(OC)cc2)C(=O)N1c1ccccc1	none
CNCc1ccccc1Sc1ccc(O)c(O)c1	Sm TGR inh 22µM, AMA1-RON2 inh inconclusive
O=Nc1c(-c2ccccc2)cc2ccccn12	Pf growth 96h 9.3µM, Pf growth 48h 4.7µM
O=c1[nH]c(CCl)nc2cc(-c3ccc(F)cc3)sc12	Sm TGR inh 11µM, Pf growth 96h inconclusive, Pf growth 48h inconclusive
Cc1nc2ccccc2c(=O)n1CCc1ccccc1	Pf growth 96h inconclusive, Pf growth 48h inconclusive
CCC(=O)c1ccc2c(c1)N(CCCN(C)C)c1ccccc1S2	Pf growth 96h inconclusive, Pf growth 48h inconclusive (no result: Sm TGR inh)
O=C1NN(c2ccccc2)C(=O)/C1=C\c1coc2ccc(O)cc2c1=O	Sm TGR inh 16µM
CC(=O)Nc1ccc(SCC(=O)OCC(=O)NC(=O)NCCC(C)C)cc1	none (no result: NS1 inh)
O=C(NCc1ccco1)C(c1ccccc1)N(Cc1cccnc1)C(=O)Cn1nnc2ccccc21 (stereo not given)	Sm TGR inh 40µM (no result: Pf growth 96h)
Nc1ccccc1SC1CC(=O)N(c2ccc3c(c2)OCCO3)C1=O (stereo not given)	none
Cc1ccc(F)c(S(=O)(=O)NC(=O)C2(C)CCN2C(=O)Cc2ccccc2Cl)c1 (stereo not given)	none (no result: Sm TGR inh, Pf growth 96h, Pf growth 48h, NS1 inh)
Cc1ccc(C2C=C(c3ccc(Cl)cc3)Nc3nc(NC(=O)c4ccco4)nn32)cc1 (stereo not given)	Sm TGR inh 13µM (no result: AMA1-RON2 inh, Pf growth 96h, Pf growth 48h, NS1 inh)
CCOC(=O)CCCNC(=O)COC(=O)[C@@H]1CCCN1S(=O)(=O)c1ccc(Cl)cc1	Pf growth 96h inconclusive, Pf growth 48h inconclusive
COCc1cc(CN(C)C(=O)c2oc3c(F)cccc3c2C)[nH]n1	Pf growth 96h 13µM
